Results reported in PubChem BioAssay (EPA / NIEHS).
Calls of active or inactive are those of the source. Rule for the calls: active = hit-call score of the fitted dose curve at least 0.9, where 1 is the maximum; inactive = score below 0.9.

Tests used:
[1] = biological target: Transcription factor E2F1 (Homo sapiens) (UniProt Q01094); experiment: ATG_E2F_CIS: Attagene CIS-FACTORIAL HepG2 Assay for human E2F Transcription Factor 1 (AID 2282935); conditions: HepG2 Attagene cis-reporter, E2F reporter RNA transcripts; actives raise or lower the signal
How it was run: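 Measures reporter transcript levels via RT-PCR with capillary electrophoresis detection in HepG2 cells harboring cis-regulated reporter units; 24 h post-dose; bidirectional curve fitting with DMSO as baseline.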

[2] = ATG_E_Box_CIS: Attagene CIS-FACTORIAL HepG2 Assay for human Enhancer Box (E-box) (AID 2282936); conditions: HepG2 E-box cis-reporter transcription, actives raise or lower the signal
How it was run: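 First, HepG2 cells receive multiple cis-regulated reporter constructs by transient transfection. Next, chemicals are applied for 24 h. Finally, reporter mRNA is quantified via RT-PCR and capillary electrophoresis, with DMSO as baseline.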

[3] = ATG_M_61_CIS: Attagene CIS-FACTORIAL HepG2 Assay for M61 Transcription Factor (Internal Marker) (AID 2282937); conditions: HepG2 Attagene CIS-FACTORIAL M61 internal marker reporter; actives raise or lower the signal
How it was run: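 Human liver HepG2, transient MRTU transfection (cis promoter elements), 24 h compound. Total RNA → oligo(dT) RT → PCR → FAM label → HpaI → CE. Internal background marker; bidirectional fitting, DMSO = baseline.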

[4] = ATG_EGR_CIS: Attagene CIS-FACTORIAL HepG2 Assay for human Early Growth Response 1 (EGR1) (AID 2282938); conditions: HepG2 Attagene CIS-FACTORIAL EGR reporter mRNA; actives raise or lower the signal
How it was run: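 Transient transfection of human HepG2 with multiple cis-regulated reporter units, chemical exposure 24 h, total RNA isolated. Reverse transcription, PCR, fluorescent labelling and capillary electrophoresis quantify reporter transcripts; activity fitted bidirectionally against DMSO.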

[5] = ATG_M_19_CIS: Attagene CIS-FACTORIAL HepG2 Assay for M19 Transcription Factor (Internal Marker) (AID 2282939); conditions: HepG2 Attagene CIS-FACTORIAL M19 internal marker reporter; actives raise or lower the signal
How it was run: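 Internal marker readout, fitted in both directions against DMSO, from HepG2 cells carrying transfected cis-element reporter constructs; RT-PCR and capillary electrophoresis of reporter mRNA after 24 h exposure.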

[6] = ATG_ERE_CIS: Attagene CIS-FACTORIAL HepG2 Assay for Estrogen Response Element (ERE) (AID 2282940); conditions: HepG2 ERE cis-reporter, Attagene RNA transcript; actives raise or lower the signal
How it was run: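 After 24 h compound treatment, RNA from transfected HepG2 cells was reverse-transcribed, reporter cDNA PCR-amplified, FAM-labelled, HpaI-cut and resolved by capillary electrophoresis. ERE-driven cis reporter transcripts reflect endogenous factors; gain or loss scored against DMSO.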

[7] = ATG_Ets_CIS: Attagene CIS-FACTORIAL HepG2 Assay for human Erythroblast Transformation Specific (ETS) (AID 2282941); conditions: HepG2 ETS cis-reporter transcription, actives raise or lower the signal
How it was run: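 HepG2 cells transiently transfected with cis-promoter reporter transcription units were dosed for 24 h; reporter mRNA was measured by RT-PCR, 6-FAM primer extension, HpaI digestion and capillary electrophoresis, with bidirectional fitting against DMSO baseline.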

[8] = biological target: Hepatocyte nuclear factor 3-beta (Homo sapiens) (UniProt Q9Y261); experiment: ATG_FoxA2_CIS: Attagene CIS-FACTORIAL HepG2 Assay for human Forkhead box A2 (FOXA2) (AID 2282942); conditions: HepG2 cis-reporter transcription factor activity, 24 h; actives raise or lower the signal
How it was run: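 Transient MRTU transfection of HepG2 liver cells; 24 h treatment; total RNA → oligo(dT) RT → PCR → FAM primer extension → HpaI cut → CE. Bidirectional fit vs DMSO.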

[9] = ATG_FoxO_CIS: Attagene CIS-FACTORIAL HepG2 Assay for human Forkhead box O (FoxO) (AID 2282943); conditions: HepG2 Attagene cis-reporter, FoxO element, mRNA; actives raise or lower the signal
How it was run: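 Transfected HepG2 reporter cells exposed to test chemical for 24 h; reporter RNA measured by reverse transcription, PCR and fluorescent capillary electrophoresis; curves fitted for increases and decreases against DMSO.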

[10] = ATG_GATA_CIS: Attagene CIS-FACTORIAL HepG2 Assay for human GATA Binding Protein (AID 2282944); conditions: HepG2 GATA cis-element reporter, Attagene multiplex mRNA; actives raise or lower the signal
How it was run: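 Reporter transcripts from a GATA cis-regulated unit, among multiplexed reporters in transfected HepG2 cells, were measured by RT-PCR with capillary electrophoresis after 24 h dosing. Induction or loss scored relative to DMSO.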

[11] = ATG_GLI_CIS: Attagene CIS-FACTORIAL HepG2 Assay for human Zinc Finger Protein GLI1 (AID 2282945); conditions: HepG2, Attagene cis-factorial reporter mRNA, GLI element; actives raise or lower the signal
How it was run: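 Transiently transfected HepG2 cells report endogenous transcription factor activity via cis-element-driven reporter units. After 24 h compound exposure, reporter mRNA was measured by RT-PCR with capillary electrophoresis; bidirectional fitting against DMSO baseline.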

[12] = ATG_GRE_CIS: Attagene CIS-FACTORIAL HepG2 Assay for human Glucocorticoid Response Elements (GRE) (AID 2282947); conditions: HepG2 GRE cis-reporter, Attagene multiplex mRNA; actives raise or lower the signal
How it was run: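 Endogenous transcription factor activity is read through cis-element reporter constructs transiently transfected into HepG2 cells. After 24 h treatment, labelled RT-PCR products are resolved by capillary electrophoresis; DMSO sets baseline for bidirectional curve fitting.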

[13] = ATG_ISRE_CIS: Attagene CIS-FACTORIAL HepG2 Assay for human Interferon Regulatory Factor 1 (IRF1) binding to an Interferon-Stimulated Response Element (ISRE) (AID 2282948); conditions: HepG2 ISRE cis-reporter (Attagene), mRNA transcription readout; actives raise or lower the signal
How it was run: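 HepG2 cells transiently transfected with multiplexed cis-promoter reporter units; after 24 h compound exposure, reporter mRNA quantified by RT-PCR, FAM labelling, HpaI digestion and capillary electrophoresis. Bidirectional fit versus DMSO baseline.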

[14] = ATG_M_32_CIS: Attagene CIS-FACTORIAL HepG2 Assay for M32 Transcription Factor (Internal Marker) (AID 2282949); conditions: HepG2 Attagene cis-factorial M32 reporter, mRNA; actives raise or lower the signal;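 note: background control marker of the multiplexed CIS panel rather than a real target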
How it was run: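 Internal background marker read-out: RT-PCR/capillary electrophoresis fluorescence of reporter transcripts from transiently transfected HepG2 cells after 24 h chemical exposure. Activity fitted bidirectionally relative to DMSO negative control.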

[15] = ATG_M_06_CIS: Attagene CIS-FACTORIAL HepG2 Assay for M06 Transcription Factor (Internal Marker) (AID 2282950); conditions: HepG2 Attagene CIS-FACTORIAL M06 internal marker reporter; actives raise or lower the signal
How it was run: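 Serves as a background control readout. Transfected HepG2 exposed to compounds for 24 h, then reporter transcripts quantified by fluorescent RT-PCR and capillary electrophoresis. Both directions fitted against DMSO baseline.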

[16] = biological target: Hypoxia-inducible factor 1-alpha (Homo sapiens) (UniProt Q16665); experiment: ATG_HIF1a_CIS: Attagene CIS-FACTORIAL HepG2 Assay for human Hypoxia Inducible Factor 1 (HIF1A) (AID 2282951); conditions: HepG2 Attagene cis-factorial HIF1a reporter transcription; actives raise or lower the signal
How it was run: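 Transient MRTU transfection of human HepG2 liver cells, 24 h compound treatment, then total RNA isolation, oligo(dT) reverse transcription, PCR amplification, fluorescent labelling and capillary electrophoresis of reporter fragments. Gain or loss relative to DMSO.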

[17] = biological target: Hepatocyte nuclear factor 6 (Homo sapiens) (UniProt Q9UBC0); experiment: ATG_HNF6_CIS: Attagene CIS-FACTORIAL HepG2 Assay for human Hepatocyte Nuclear Factor 6 (HNF6) (AID 2282952); conditions: HepG2 Attagene cis-factorial HNF6 reporter transcription; actives raise or lower the signal
How it was run: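 HepG2 cells transiently transfected with cis-element-driven multiple reporter transcription units, dosed 24 h; reporter mRNA quantified by RT-PCR, FAM primer extension, HpaI digestion and capillary electrophoresis; bidirectional fit versus DMSO baseline.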

[18] = biological target: Heat shock factor protein 1 (Homo sapiens) (UniProt Q00613); experiment: ATG_HSE_CIS: Attagene CIS-FACTORIAL HepG2 Assay for human Heat Shock Transcription Factor 1 (HSE) (AID 2282953); conditions: HepG2 HSE cis-reporter, Attagene RNA transcription; actives raise or lower the signal
How it was run: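 Endogenous transcription factor activity in transiently transfected HepG2, read as reporter mRNA by RT-PCR with fluorescent capillary electrophoresis after 24 h. Gain or loss of signal fitted versus DMSO baseline.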

[19] = ATG_MRE_CIS: Attagene CIS-FACTORIAL HepG2 Assay for human Metal Responsive Element (MRE) (AID 2282954); conditions: HepG2 MRE cis-reporter transcription, Attagene multiplex; actives raise or lower the signal
How it was run: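 Fluorescent reporter fragments separated by capillary electrophoresis give mRNA induction for the MRE unit after 24 h treatment of transfected HepG2 cells. Endogenous transcription-factor activity is read; DMSO serves as negative control and baseline.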

[20] = biological target: Bile acid receptor (Homo sapiens) (UniProt Q96RI1); experiment: ATG_IR1_CIS: Attagene CIS-FACTORIAL HepG2 Assay for human Nuclear Receptor Subfamily 1 Group H Member 4 (NR1H4), IR1 submotif (AID 2282946); conditions: IR1 reporter transcription, actives raise or lower the signal
How it was run: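 HepG2 cells transiently transfected with multiple cis-promoter-driven reporter units to measure endogenous transcription factor activity; 24 h exposure. Reporter mRNA read by RT-PCR, FAM labelling, HpaI digestion and capillary electrophoresis. Bidirectional fit versus DMSO.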

Measured: AC50

Chain of Bile acid receptor (Homo sapiens) (Q96RI1 whole entry, looked up): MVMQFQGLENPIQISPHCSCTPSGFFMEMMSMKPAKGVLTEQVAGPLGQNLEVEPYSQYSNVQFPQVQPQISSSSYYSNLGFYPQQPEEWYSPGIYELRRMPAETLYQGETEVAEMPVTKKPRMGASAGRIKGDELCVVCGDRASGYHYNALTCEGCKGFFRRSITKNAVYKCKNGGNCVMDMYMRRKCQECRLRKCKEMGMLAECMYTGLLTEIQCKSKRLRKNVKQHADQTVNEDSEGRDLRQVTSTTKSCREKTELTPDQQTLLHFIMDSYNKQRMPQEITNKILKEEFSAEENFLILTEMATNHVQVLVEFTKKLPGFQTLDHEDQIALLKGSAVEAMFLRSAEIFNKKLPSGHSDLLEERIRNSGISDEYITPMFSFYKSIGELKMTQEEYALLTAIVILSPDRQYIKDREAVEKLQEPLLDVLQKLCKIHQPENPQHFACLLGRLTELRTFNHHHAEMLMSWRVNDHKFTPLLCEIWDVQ
Chain of Transcription factor E2F1 (Homo sapiens) (Q01094 whole entry, looked up): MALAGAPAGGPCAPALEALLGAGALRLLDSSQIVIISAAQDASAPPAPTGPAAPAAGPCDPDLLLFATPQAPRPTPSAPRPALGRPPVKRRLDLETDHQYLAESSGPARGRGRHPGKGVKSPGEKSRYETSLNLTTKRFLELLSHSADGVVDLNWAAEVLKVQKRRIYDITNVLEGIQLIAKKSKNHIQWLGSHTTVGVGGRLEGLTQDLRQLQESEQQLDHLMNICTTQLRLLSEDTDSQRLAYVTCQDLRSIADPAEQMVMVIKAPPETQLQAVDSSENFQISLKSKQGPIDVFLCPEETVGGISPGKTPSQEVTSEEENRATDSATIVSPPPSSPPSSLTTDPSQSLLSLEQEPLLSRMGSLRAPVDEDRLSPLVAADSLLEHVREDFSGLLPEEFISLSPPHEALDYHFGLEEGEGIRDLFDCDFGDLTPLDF
Chain of Heat shock factor protein 1 (Homo sapiens) (Q00613 whole entry, looked up): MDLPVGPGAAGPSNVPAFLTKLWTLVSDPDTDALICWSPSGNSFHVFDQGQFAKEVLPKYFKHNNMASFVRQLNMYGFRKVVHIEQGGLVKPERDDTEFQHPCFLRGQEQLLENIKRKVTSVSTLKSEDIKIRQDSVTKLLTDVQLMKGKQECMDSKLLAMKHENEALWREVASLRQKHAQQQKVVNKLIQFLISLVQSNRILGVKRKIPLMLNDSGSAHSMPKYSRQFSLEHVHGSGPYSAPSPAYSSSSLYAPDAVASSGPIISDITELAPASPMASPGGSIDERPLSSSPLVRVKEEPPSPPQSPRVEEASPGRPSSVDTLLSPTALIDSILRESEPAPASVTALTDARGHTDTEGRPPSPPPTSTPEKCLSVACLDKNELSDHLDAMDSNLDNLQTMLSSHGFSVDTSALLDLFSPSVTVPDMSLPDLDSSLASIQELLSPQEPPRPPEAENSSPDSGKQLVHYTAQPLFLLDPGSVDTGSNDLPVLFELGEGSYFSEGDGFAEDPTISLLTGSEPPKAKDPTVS
Chain of Hypoxia-inducible factor 1-alpha (Homo sapiens) (Q16665 whole entry, looked up, the tested form may be a part): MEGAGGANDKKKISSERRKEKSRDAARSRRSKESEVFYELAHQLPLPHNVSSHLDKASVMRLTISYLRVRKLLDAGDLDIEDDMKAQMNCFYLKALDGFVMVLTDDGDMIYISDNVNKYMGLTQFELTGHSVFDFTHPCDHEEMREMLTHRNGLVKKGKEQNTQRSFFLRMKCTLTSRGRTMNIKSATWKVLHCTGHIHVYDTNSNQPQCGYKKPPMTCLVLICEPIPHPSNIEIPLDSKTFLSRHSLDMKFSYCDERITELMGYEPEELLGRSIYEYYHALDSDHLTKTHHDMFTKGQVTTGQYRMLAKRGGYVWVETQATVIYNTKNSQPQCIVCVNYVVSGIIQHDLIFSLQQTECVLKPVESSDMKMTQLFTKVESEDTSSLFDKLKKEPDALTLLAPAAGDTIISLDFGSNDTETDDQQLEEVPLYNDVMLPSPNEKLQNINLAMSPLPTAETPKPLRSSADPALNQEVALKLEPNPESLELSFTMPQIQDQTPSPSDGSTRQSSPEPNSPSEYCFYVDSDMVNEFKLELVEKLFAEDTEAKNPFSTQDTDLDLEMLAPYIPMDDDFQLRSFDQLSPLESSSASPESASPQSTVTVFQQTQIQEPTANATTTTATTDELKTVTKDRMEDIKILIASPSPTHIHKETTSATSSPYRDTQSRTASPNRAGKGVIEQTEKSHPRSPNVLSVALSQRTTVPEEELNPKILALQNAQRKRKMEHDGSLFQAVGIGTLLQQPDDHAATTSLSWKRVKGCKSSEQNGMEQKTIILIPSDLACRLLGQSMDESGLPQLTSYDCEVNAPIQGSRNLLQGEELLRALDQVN
Chain of Hepatocyte nuclear factor 3-beta (Homo sapiens) (Q9Y261 whole entry, looked up): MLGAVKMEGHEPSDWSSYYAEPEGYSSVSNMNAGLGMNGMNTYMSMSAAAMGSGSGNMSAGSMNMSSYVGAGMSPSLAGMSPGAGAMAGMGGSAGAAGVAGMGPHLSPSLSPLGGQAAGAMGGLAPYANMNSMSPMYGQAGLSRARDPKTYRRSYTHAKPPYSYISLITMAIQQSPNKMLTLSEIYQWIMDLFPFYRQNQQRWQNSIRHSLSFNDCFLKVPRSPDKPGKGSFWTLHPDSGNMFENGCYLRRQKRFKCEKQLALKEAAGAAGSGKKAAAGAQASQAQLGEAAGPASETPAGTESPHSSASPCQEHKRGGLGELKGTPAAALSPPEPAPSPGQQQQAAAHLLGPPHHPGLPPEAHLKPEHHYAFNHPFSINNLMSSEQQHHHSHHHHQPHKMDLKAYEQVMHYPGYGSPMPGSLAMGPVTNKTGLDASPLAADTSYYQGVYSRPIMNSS
Chain of Hepatocyte nuclear factor 6 (Homo sapiens) (Q9UBC0 whole entry, looked up): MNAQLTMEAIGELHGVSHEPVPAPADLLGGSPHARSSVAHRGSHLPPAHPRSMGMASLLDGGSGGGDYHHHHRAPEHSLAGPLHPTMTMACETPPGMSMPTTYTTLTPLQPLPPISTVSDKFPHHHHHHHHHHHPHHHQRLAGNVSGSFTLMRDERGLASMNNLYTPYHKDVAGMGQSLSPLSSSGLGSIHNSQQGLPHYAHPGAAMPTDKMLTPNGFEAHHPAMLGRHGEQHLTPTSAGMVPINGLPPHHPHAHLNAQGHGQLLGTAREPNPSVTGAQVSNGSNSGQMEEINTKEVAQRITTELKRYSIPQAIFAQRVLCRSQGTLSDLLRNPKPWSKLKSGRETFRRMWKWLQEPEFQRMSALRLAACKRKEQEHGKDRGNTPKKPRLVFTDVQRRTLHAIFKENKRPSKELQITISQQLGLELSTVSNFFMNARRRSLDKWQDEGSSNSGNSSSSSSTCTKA

CC(C)c1ccc(O)c(C(C)C)c1
active: [6] 41.2 µM
not listed: [20]
inactive: all other assays above

Oc1ccc(/C=C/c2cc(O)cc(O)c2)cc1
active: [6] 6.81 µM | [7] 153 µM | [13] 100 µM
not listed: [12] | [16]
inactive: all other assays above

CCCCCCOC(=O)CCCCC(=O)OCCCCCC
active: [6] 27.5 µM
not listed: [12]
inactive: all other assays above

CO[Si](CCCS)(OC)OC
active: [6] 68.7 µM
not listed: [12] | [19]
inactive: all other assays above

CC(C)(CO)C(O)C(=O)NCCCO (stereo not given)
not listed: [12] | [16]
inactive: all other assays above

CC1CCC(C(C)(C)S)C(=O)C1 (stereo not given)
not listed: [12]
inactive: all other assays above

CCCCc1ccc(Cl)cc1
not listed: [12]
inactive: all other assays above
